The record followed here is the OligoGym collection.
Also: reference of the scale not given here.

The first test has as its target ZNF32. The test is described as follows: pooled miR-30 sensor sort-seq; sequence = guide strand. The following applies: shRNA.
Take TTGATGTGTAACAAGATTGCCT: the sensor-assay potency score (higher = more potent) was 0.254.
Sequence TGTAGTGTCTTCGAATCTGGGG yielded a sensor-assay potency score (higher = more potent) of 0.479.
For the sequence TCTTCCTGTAGTGTCTTCGAAT, the sensor-assay potency score (higher = more potent) is -1.44.
The sequence ATATCTTCCATGACAGTCCAGC yielded a sensor-assay potency score (higher = more potent) of -0.761.
Still for that read-out and setting: with TTGAAGAACGCTACATTCTGGG the figure was 0.82.
On the same count and under the same terms, with TTGAGGATCCTGTAGCCTCAGA the figure was -1.2.
The same measure, in the same setting: with TATCCCAGCTTGAGGATCCTGT the figure was -0.615; with TGAATCTTCCTGTAGTGTCTTC, -0.275; with TTAGACTACCTTTTTGCCGGAA, -0.355.
Consider TAGTGTCTTCGAATCTGGGGAT, for which the sensor-assay potency score (higher = more potent) was -0.0716.
For TCTTCCATGACAGTCCAGCAGG, the sensor-assay potency score (higher = more potent) was -1.26.
In turn, TAACGTTAGACTACCTTTTTGC came in with a sensor-assay potency score (higher = more potent) of -0.0672.

The target of a further test is ZNF343. Described as above. The settings on record: shRNA.
Regarding TTGACTTATGACTAAAGCCTCG, the sensor-assay potency score (higher = more potent) is -0.75.
On the same count and under the same terms, the same measure for ATAGTCTCTACATTTTCCCCAT: -0.495.
In turn, TTTGATGAGATCTGAGTTCTGG had a sensor-assay potency score (higher = more potent) of 0.519.
On the same count and under the same terms, the same measure for TATCATTAGAAGGCAAGCCTTT: -0.78.
The same measure, in the same setting: with TTGAGGATGGACTTACTTCTAA the figure was -0.709; with TTTGACTTATGACTAAAGCCTC, -0.874; with TTGATGAGATCTGAGTTCTGGC, 0.144.
The same measure, in the same setting: with TAGAAGGCAAGCCTTTCGCTTT the figure was -0.611; with TTTCGCTTTATGATTTTGGGTC, -0.0502; with TTGACTTGTCACAAAAGCCTCG, -0.0132.
In turn, TTGACTTCTGGCTAAAACCTCG registered a sensor-assay potency score (higher = more potent) of -0.583.
Still for that read-out and setting: with TACATGTTGACTGAGGAACTGC the figure was -0.356.

The target in a further test is ZNF383. Described as above. The following applies: shRNA.
As to TAAGATTTGAGCAATAACTAAA, the sensor-assay potency score (higher = more potent) is -1.31.
In turn, TAAATTGTGAGTTCTGACTAAA yielded a sensor-assay potency score (higher = more potent) of -0.929.
Still for that read-out and setting: the same measure for TCTCTGATGTTGAACAAGCTTT: -0.743; for TATATTCCAAAACATCTCCAAA: -1.29.
The sequence TTCTTTAGAGATAATAACTTGG showed a sensor-assay potency score (higher = more potent) of -0.196.
Same read-out and setting: the same measure for TAACATGTGAACCACAACTAAA: -1.41; for TTGAACAAGCTTTGAGCTCTGG: 0.42.
In the case of TTGAGCAATAACTAAAGGCCTT, the sensor-assay potency score (higher = more potent) was -0.458.
On to TTGAATAAATTGTGAGTTCTGA, for which the sensor-assay potency score (higher = more potent) was -0.124.
Still for that read-out and setting: with TTCTATTTCATAAACTTCCTTC the figure was -0.0685.
For TAACTTGGTTTCACACATCGAT, the sensor-assay potency score (higher = more potent) was found to be 0.203.

In the next test the target is ZNF384. Described as above. The following applies: shRNA.
TTGAGCCTGAGCCTGAGCCTGG displayed a sensor-assay potency score (higher = more potent) of -0.986.
For the sequence TTTATCTTTGTTGTGTTGCCGT, the sensor-assay potency score (higher = more potent) was 0.173.
The same measure, in the same setting: with TTGATGAACATTGTGTTCTCGA the figure was 0.78.
The same measure, in the same setting: the same measure for TTGTGTTCTCGATCTGACCTGA: 0.373; for AATGTCAGTGAGCACATCCGGC: -0.852.
